# Results filed as inconclusive are left out. Active and inactive are the calls of the source. Calls come from the whole dose curve.
# Assay: Primary qHTS to identify inhibitors of SARS-CoV-2 cell entry (AID 1645846); note: nearly all actives have a fitted effect of over 45% in size
# Conditions: SARS-CoV-2 pseudovirus cell entry assay, luminescence; activity change, negative = inhibition: at 57.1 µM (top of the series) unless noted
# From the text: Assay Provider: Wei Zheng, Ph.D.
# National Center for Advancing Translational Sciences, National Institute of Health, Rockville, MD.
# SARS-CoV-2 spike protein, within the viral envelope, mediates viral attachment and infection of host cells. The SARS-CoV-2 spike protein specifically binds to the host receptor ACE2 (Angiotensin-converting enzyme 2). This interaction promotes endocytosis of the viral particle, additional events lead to viral-host cell membrane fusion and release of the viral contents, allowing viral replication.
# While SARS-CoV-2 requires BSL-3 facilities for live virus work, pseudotyped partices (PP) that incorporate SARS-CoV-2 spike proteins without replication elements could facilitate studies on viral entry mechanisms in a BSL-2 setting. This PP cell entry assay could also enable screening of small molecule compound libraries in BSL-2 setting to identify inhibitors of SARS-CoV-2 cell entry.
# PROTOCOL TABLE (format as described by Inglese J, Shamu CE and Guy RK. 2007)
# SEQUENCE No. (e.g., 1, 2, 3, etc.); […] (e.g., Cells, Incubation, Reagent, etc.); VALUE and DESCRIPTION.
# 1. Cells. Seed 1500 HEK293-ACE2 cells (Expi293F with stable expression of human ACE2) in 2 uL/well media (DMEM, 10% FBS, 1x L-glutamine, 1x Pen/Strep, 1 ug/ml puromycin) in white 1536-well assay plates (Greiner #782073).
# 2. Incubation. Incubate at 37C with 5% CO2 overnight (~16 h).
# 3. Compounds. Dispense 23 nL/well compounds in DMSO via pin transfer.
# 4. Incubation. Incubate for 1 hr at 37C 5% CO2.
# 5. Reagent. Dispense 2 uL/well of SARS-CoV-2-S pseudotyped particles. [a] PPs are produced with murine leukemia virus pseudotyping. [b] SARS-CoV-2-S is Wuhan-Hu-1 sequence (BEI #NR-52420) with C-terminal 19 amino acid truncation.
# 6. Centrifuge. […]
# 7. Incubation. Incubate at for 48 hr at 37C 5% CO2
# 8. Centrifuge. Remove supernatant with gentle centrifugation using a Blue Washer (BlueCat Bio).
# 9. Reagent. Dispense 4 uL/well of Bright-Glo Luciferase detection reagent (Promega #E2620).
# 10. Incubation. Incubate for 5 min at room temperature.
# 11. Detection. Read luminescence signal (Viewlux plate reader, PerkinElmer). Data was normalized with wells containing SARS-CoV-2-S PP as 100%, and wells containing bald PP (no fusion protein) as 0%.
# Potency is the fitted concentration of half-maximal effect.
Compound,outcome,"activity change, negative = inhibition",Potency
O=c1c(-c2ccc(O)cc2)coc2cc(O[C@@H]3O[C@H](CO)[C@@H](O)[C@H](O)[C@H]3O)ccc12,inactive,,
COC(=O)[C@H]1[C@H]2C[C@@H]3c4[nH]c5cc(OC)ccc5c4CCN3C[C@H]2C[C@@H](OC(=O)/C=C/c2cc(OC)c(OC)c(OC)c2)[C@@H]1OC,,-22.2% [at 19 µM],
CC1(C)O[C@@H]2C[C@H]3[C@@H]4CCC5=CC(=O)C=C[C@]5(C)[C@H]4[C@@H](O)C[C@]3(C)[C@]2(C(=O)CO)O1,,4.23%,
COc1cccc2c1C(=O)c1c(O)c3c(c(O)c1C2=O)C[C@@](O)(/C(CO)=N/NC(=O)CCCCCN1C(=O)C=CC1=O)C[C@@H]3O[C@H]1C[C@H](N)[C@H](O)[C@H](C)O1,,,1 µM (active)
Cc1cc(-c2ccc(N=Nc3ccc4c(S(=O)(=O)O)cc(S(=O)(=O)O)c(N)c4c3O)c(C)c2)ccc1N=Nc1ccc2c(S(=O)(=O)O)cc(S(=O)(=O)O)c(N)c2c1O,,-2.58%,
Cc1[nH]cnc1CN1CCN(C(=O)N[C@@H](CC(C)C)C(=O)O)[C@@H](Cc2ccccc2)C1=O,,3.22%,
[2H]N[C@@H](Cc1ccccc1)C(=O)N1CCC[C@H]1C(=O)N[C@@H](CCCNC(=N)N)C(=O)N1CCC[C@H]1C(=O)NCC(=O)NCC(=O)NCC(=O)NCC(=O)N[C@@H](CC(N)=O)C(=O)NCC(=O)N[C@@H](CC(=O)O)C(=O)N[C@@H](Cc1ccccc1)C(=O)N[C@@H](CCC(=O)O)C(=O)N[C@@H](CCC(=O)O)C(=O)N[C@H](C(=O)N1CCC[C@H]1C(=O)N[C@@H](CCC(=O)O)C(=O)N[C@@H](CCC(=O)O)C(=O)N[C@@H](Cc1ccc(O)cc1)C(=O)N[C@@H](CC(C)C)C(=O)O)[C@@H](C)CC,,-18.8% [at 11.3 µM],
Cc1cc(-c2ccc(N=Nc3c(S(=O)(=O)O)cc4cc(S(=O)(=O)O)cc(N)c4c3O)c(C)c2)ccc1N=Nc1c(S(=O)(=O)O)cc2cc(S(=O)(=O)O)cc(N)c2c1O,,2.81%,
Cc1c(NC(=O)c2cc(C(N)=O)nc3cc(F)ccc23)c(C(F)(F)F)nn1Cc1ccc(C(C)(C)C)cc1,,-95.1%,
C[C@]12CC[C@H](O)CC1=CC[C@@H]1[C@@H]2CC[C@]2(C)C(c3cccnc3)=CC[C@@H]12,inactive [at 27.1 µM],,
Cc1c(F)ccc(C(=O)Nc2cc([N+](=O)[O-])ccc2N2CCN(C)CC2)c1Cl,,-18.7%,
NC(=O)C1CCCN1C(=O)C(Cc1cnc[nH]1)NC(=O)C1CCC(=O)N1 (stereo not given),inactive,,
CC(C)(CO)n1cc(C(=O)c2cncc(NC(=O)Cc3ccc(Cl)cn3)c2)c2cnc(N)nc21,inactive,,
Nc1cccc2c1CN([C@H]1CCC(=O)NC1=O)C2=O,,-16.6%,
CCOC(=O)N[C@@H]1CC[C@@H]2[C@@H](C1)C[C@H]1C(=O)O[C@H](C)[C@H]1[C@H]2/C=C/c1ccc(-c2cccc(F)c2)cn1,,,28.2 µM (active)
C[C@H]1[C@H](O)[C@@H](C)/C=C/C=C/CC/C=C/C=C/C=C/C=C/[C@H](O[C@@H]2O[C@H](C)[C@@H](O)[C@H](N)[C@@H]2O)C[C@@H]2O[C@](O)(C[C@@H](O)[C@H](O)CC[C@@H](O)C[C@@H](O)C[C@@H](O)CC(=O)O[C@H]1C)C[C@H](O)[C@H]2C(=O)O,,-39.7%,
Cc1cc(Nc2cc(N)ncn2)c(=O)n2c1C(=O)NC21CCCCC1,inactive [at 27.1 µM],,
CNS(=O)(=O)CC1CCC(N(C)c2ncnc3[nH]ccc23)CC1 (stereo not given),inactive,,
O=C1C(c2[nH]c3ccc(S(=O)(=O)O)cc3c2O)=Nc2ccc(S(=O)(=O)O)cc21,,-23%,
CN1C(=O)N[C@@H](Cc2c[nH]c3c(Cl)cccc23)C1=O,,1.88%,

Compound,outcome,"activity change, negative = inhibition",Potency
O=C(Nc1cnn2ccc(N3CCC[C@@H]3c3cc(F)ccc3F)nc12)N1CC[C@H](O)C1,inactive,,
CCCc1cc(C(=O)N[C@H](Cc2ccc(-c3cccc(OC(F)(F)F)c3)nc2)C(=O)N[C@@H]2CCNC2)sc1C,,,31.6 µM (active)
Cc1nc2ccc(C(=O)N3CCC4(CC3)CC(=O)c3c(cnn3C(C)C)C4)cc2[nH]1,,,14.1 µM (active)
C[C@H]1[C@H](OC(=O)CCC(=O)O)O[C@@H]2O[C@@]3(C)CC[C@H]4[C@H](C)CC[C@@H]1[C@@]24OO3,,,2.24 µM (active)
CC1CC2C3CCC4=CC(=O)C=CC4(C)C3(F)C(O)CC2(C)C1(O)C(=O)COC(=O)c1cccc(S(=O)(=O)O)c1 (stereo not given),,4.79%,
CC1(C)S[C@@H]2[C@H](NC(=O)C(C(=O)Oc3ccc4c(c3)CCC4)c3ccccc3)C(=O)N2[C@H]1C(=O)O (stereo not given in full),inactive,,
CNc1ncc(-c2ccc3c(=O)c(C(=O)O)cn(C4CC4)c3c2C)cc1C,,-15.2% [at 19 µM],
Oc1c(Br)cc(Br)cc1CNC1CCC(O)CC1 (stereo not given),,-15.3%,
O=c1ncccn1[C@@H]1O[C@H](CO)[C@@H](O)[C@H]1O,inactive,,
NC1CCCN(c2c(/C=C3\SC(=O)NC3=O)cccc2-c2ccccc2)C1 (stereo not given),,-5.59%,
CN(C(=O)CO)c1c(I)c(C(=O)NCC(O)CO)c(I)c(C(=O)NCC(O)CO)c1I (stereo not given),,-14.3%,
CNCC(O)c1ccc(OC(=O)C(C)(C)C)c(OC(=O)C(C)(C)C)c1 (stereo not given),,-25.4%,
COc1nc(OCc2cccc(-c3ccccc3)c2C)ccc1CNCCNC(C)=O,,,11.2 µM (active)
O=C(NNc1ccccc1)c1ccncc1,,-19.4%,
COc1cc2c(cc1OC)[C@@H](Cc1cc(OC)c(OC)c(OC)c1)[N+](C)(CCCOC(=O)CC/C=C/CCC(=O)OCCC[N+]1(C)CCc3cc(OC)c(OC)cc3[C@H]1Cc1cc(OC)c(OC)c(OC)c1)CC2 (stereo not given in full),,-24%,
COc1ccc(Cl)cc1-c1cc(=O)[nH]c(=S)n1CC(N)=O,,4.69%,
CCC[C@@H]1CC(=O)N([C@@H](CC)C(N)=O)C1,,-22.5%,
Cn1c(NC[C@@H](N)Cc2ccccc2)nc(-c2ccncc2)c(-c2ccc3ccccc3c2)c1=O,,,28.2 µM (active)
C=C1/C(=C/C=C2\CCC[C@]3(C)[C@@H]([C@H](C)/C=C/C=C/C(O)(CC)CC)CC[C@@H]23)C[C@@H](O)C[C@@H]1O,,-5.54%,
Cc1nc(NC(=O)N2CCC[C@H]2C(N)=O)sc1-c1csc(C(C)(C)C)n1,inactive,,

# — PubChem BioAssay (NCATS)
